According to PubChem BioAssay (NCATS):
“And” between values parts separate entries of the source, which are not always exact repeats. Equal values may be shown once. Results filed as inconclusive are left out. Some structures have more than one record in an assay (separate samples or runs), and their calls can disagree. The source made the active and inactive calls. Unless noted, calls follow the shape of the dose curve; as a rule, active = well fitted curve in either direction with a large enough effect (not every such curve was filed as active); inconclusive = small, poorly fitted or top-dose-only effect, or another doubt; inactive = flat fitted curve, though single readings scatter.

Columns and labels:
[1] = AP1 Signaling Pathway (AID 357); conditions: ME-180 AP-1-bla reporter, EGF-induced, beta-lactamase ratio, 5 h; also: % is scaled to controls: 0 for no effect and ±100 for the full control effect
How it was run: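 In this screen, ME-180 cells in Opti-MEM with 0.5% dialyzed FBS received EC50 EGF and compound titrations for 5 h. AP-1 reporter beta-lactamase was detected via CCF4 ratio, giving AC50 for positive and negative modulators.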

[2] = molecular target: Cytochrome P450 1A2 (Homo sapiens) (UniProt P05177); experiment: p450-cyp1a2 (AID 410; calls by dose curve; also: potency is read from the fitted curve at half-maximal effect;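 as to activity change, negative = inhibition: -100% = full effect of reference inhibitor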)
How it was run: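 Inhibition was calculated relative to 57 uM furafylline (full inhibition). The reaction used human CYP1A2 at 20nM with Luciferin-ME at its Km, 100uM, driven by an NADPH-regenerating system for 60 min at room temperature.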

[3] = NFAT Signaling Pathway (AID 444); conditions: Jurkat NFAT-bla M1, carbachol, beta-lactamase ratio, 5 h;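 also: carbachol stimulus at about its EC50 of 1 µM final; % is scaled to controls: 0 for no effect and ±100 for the full control effect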
How it was run: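 Jurkat cells carrying an NFAT-driven β-lactamase reporter and co-transfected muscarinic M1 receptor were treated with compound plus carbachol (1 uM final, an EC50 level) for 5 h at 37 °C. CCF4 loading followed for 1 h at RT; 460/530 nm ratio gave %activity.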

[4] = Stat Signaling Pathway (AID 446); conditions: ME-180 SIE beta-lactamase reporter, IL-6 stimulated, 5 h;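 also: ME-180 cervical cancer cells given 40 pM IL-6 alongside compound; SIE-controlled beta-lactamase reporter measured as 460/530 nm FRET emission ratio; % is scaled to controls: 0 for no effect and ±100 for the full control effect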
How it was run: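 ME-180 cells carrying a SIE-driven beta-lactamase reporter are stimulated with 40 pM IL-6 for 5 h at 37C in the presence of compound. The 460/530 nm FRET substrate ratio is read after 2.5 h at RT. Data are normalised to 300 pM IL-6 and to 125 nM JAK inhibitor controls.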

[5] = molecular target: Glucocorticoid receptor (Homo sapiens) (UniProt P04150); experiment: GR-GFP Redistribution (AID 450;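 active = compounds whose dose series gives a full or clear partial fitted curve of increased nuclear translocation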; also: potency is read from the fitted curve at half-maximal effect); conditions: U2OS GR-GFP nuclear translocation, laser cytometry, 2 h
[6] = molecular target: Glucocorticoid receptor (Homo sapiens) (UniProt P04150); experiment: GR-EFC Redistribution (AID 451; calls by dose curve; also: potency is read from the fitted curve at half-maximal effect); conditions: CHO-K1 GR-EFC translocation, beta-gal luminescence, 2 h
How it was run: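 CHO-K1 cells stably expressing nuclear-localized β-gal enzyme acceptor and GR fused C-terminally to the enzyme donor fragment; ligand-driven nuclear translocation restores β-gal by complementation. Compounds titrated up to 46 uM final, 2 h at 37 °C; luminescence read.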

[7] = molecular target: Lysosomal acid glucosylceramidase (Homo sapiens) (UniProt P04062); experiment: Glucocerebrosidase-p2 (AID 348; in the data active = potency below about 10 µM; also: potency is read from the fitted curve at half-maximal effect); conditions: purified GBA, blue fluorogenic substrate, 40 min
How it was run: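 Compounds titrated from 0.6 nM upwards against 0.2 nM enzyme in pH 5.9 citric acid/KH2PO4, taurocholate, tween-20; blue fluorogenic substrate 80 uM, 40 min room temperature, stopped and read Ex 365/Em 440 for AC50.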

[8] = molecular target: Mitogen-activated protein kinase 10 (Mus musculus) (UniProt Q61831); experiment: JNK3 AlphaScreen Assay (AID 530);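 also: kinase came from lysate of stimulated human HepG2 cells; signal reports phosphorylation of biotinylated GST-cJun 1-79 at Ser73 with 10 µM ATP; % is scaled to controls: 0 for no effect and ±100 for the full control effect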
How it was run: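 JNK3 came from HepG2 lysates pre-activated with IL-1beta and TNF-alpha and phosphorylated biotinylated GST-cJun (1-79) at 10 uM ATP, pH 7.6, room temperature. Compounds were titrated. AlphaScreen signal used anti-phospho-cJun (Ser73) antibody.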

[9] = at 38 µM (top of the series) unless noted

Sequence of Glucocorticoid receptor (Homo sapiens) (P04150 whole entry, looked up, the tested form may be a part): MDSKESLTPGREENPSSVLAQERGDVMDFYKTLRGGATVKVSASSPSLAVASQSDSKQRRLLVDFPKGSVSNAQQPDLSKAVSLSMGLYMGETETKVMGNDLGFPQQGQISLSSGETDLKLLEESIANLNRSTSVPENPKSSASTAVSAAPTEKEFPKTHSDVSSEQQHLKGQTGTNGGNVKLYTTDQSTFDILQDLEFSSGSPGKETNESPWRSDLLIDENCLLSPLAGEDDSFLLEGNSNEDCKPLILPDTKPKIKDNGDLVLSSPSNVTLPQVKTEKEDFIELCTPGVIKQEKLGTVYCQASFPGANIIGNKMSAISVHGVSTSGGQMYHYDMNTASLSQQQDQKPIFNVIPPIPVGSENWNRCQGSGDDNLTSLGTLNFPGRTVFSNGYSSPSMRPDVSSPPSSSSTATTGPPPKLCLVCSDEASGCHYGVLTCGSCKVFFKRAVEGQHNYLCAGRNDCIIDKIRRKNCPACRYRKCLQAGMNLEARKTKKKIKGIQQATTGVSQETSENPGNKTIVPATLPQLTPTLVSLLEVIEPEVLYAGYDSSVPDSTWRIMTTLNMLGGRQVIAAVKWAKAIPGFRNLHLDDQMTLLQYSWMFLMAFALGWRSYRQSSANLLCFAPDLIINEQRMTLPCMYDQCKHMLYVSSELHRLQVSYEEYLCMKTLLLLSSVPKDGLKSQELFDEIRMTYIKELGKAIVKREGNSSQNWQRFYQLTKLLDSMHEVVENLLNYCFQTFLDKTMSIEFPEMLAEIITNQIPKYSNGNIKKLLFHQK
Sequence of Cytochrome P450 1A2 (Homo sapiens) (P05177 whole entry, looked up): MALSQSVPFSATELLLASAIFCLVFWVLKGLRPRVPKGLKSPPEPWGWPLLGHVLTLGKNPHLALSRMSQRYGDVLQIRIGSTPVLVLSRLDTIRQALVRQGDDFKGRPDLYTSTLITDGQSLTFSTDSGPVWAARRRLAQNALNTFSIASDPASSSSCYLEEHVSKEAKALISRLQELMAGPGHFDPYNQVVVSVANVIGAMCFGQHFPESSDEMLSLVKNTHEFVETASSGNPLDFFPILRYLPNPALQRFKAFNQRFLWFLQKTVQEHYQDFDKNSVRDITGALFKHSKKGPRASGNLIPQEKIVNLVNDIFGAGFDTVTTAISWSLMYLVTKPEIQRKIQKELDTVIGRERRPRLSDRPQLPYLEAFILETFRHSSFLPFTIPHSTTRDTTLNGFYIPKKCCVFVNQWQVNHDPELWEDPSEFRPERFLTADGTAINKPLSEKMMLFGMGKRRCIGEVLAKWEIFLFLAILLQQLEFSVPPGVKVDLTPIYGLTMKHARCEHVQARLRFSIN
Sequence of Lysosomal acid glucosylceramidase (Homo sapiens) (P04062 whole entry, looked up): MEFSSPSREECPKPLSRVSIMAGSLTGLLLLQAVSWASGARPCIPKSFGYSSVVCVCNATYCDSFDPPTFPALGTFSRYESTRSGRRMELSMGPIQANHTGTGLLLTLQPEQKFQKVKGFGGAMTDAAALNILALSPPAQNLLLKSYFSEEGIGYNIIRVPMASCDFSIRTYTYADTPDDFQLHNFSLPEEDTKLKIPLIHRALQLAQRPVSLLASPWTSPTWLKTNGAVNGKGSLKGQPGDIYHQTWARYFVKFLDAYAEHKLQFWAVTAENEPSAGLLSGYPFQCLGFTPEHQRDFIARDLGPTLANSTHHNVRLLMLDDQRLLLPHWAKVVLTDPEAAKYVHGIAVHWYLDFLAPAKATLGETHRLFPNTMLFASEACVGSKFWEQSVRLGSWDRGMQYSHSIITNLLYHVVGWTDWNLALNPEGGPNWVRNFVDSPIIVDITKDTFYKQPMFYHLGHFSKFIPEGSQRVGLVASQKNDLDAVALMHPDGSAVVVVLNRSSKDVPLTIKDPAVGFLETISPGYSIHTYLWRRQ

Compound: CCN1C(=O)C=CC1=O
- activity change, negative = inhibition [1, 9]: -2.69% (inactive)
- Potency [2]: inactive
- activity change, negative = inhibition [3, 9]: 4.62% (inactive)
- activity, negative = inhibition [4, 9]: -6.29% (inactive)
- Potency [5]: > 46 µM (inactive)
- Potency [6]: > 46 µM (inactive)

Compound: NC(N)=[N+]1CCc2ccccc2C1
- activity change, negative = inhibition [1, 9]: -5.39% (inactive)
- Potency [2]: inactive
- activity change, negative = inhibition [3, 9]: 1.51% (inactive)
- activity, negative = inhibition [4, 9]: 19.1% (inactive)
- Potency [5]: > 46 µM (inactive)
- Potency [6]: > 46 µM (inactive)

Compound: O=c1[nH]c(=S)[nH]c(-c2ccccc2)c1Cc1c(O)ccc2ccccc12
- Potency [7]: > 11.4 µM (inactive)
- Potency [2]: 1 µM (active)
- activity change, negative = inhibition [3, 9]: 15.8% [at 7.69 µM] (inactive)
- activity, negative = inhibition [4, 9]: -12.5% [at 7.69 µM] (inactive)
- Potency [5]: > 46 µM (inactive)
- Potency [6]: > 9.22 µM (inactive)

Compound: [Li+]
- activity change, negative = inhibition [1, 9]: 3.61% (inactive)
- Potency [2]: inactive
- activity change, negative = inhibition [3, 9]: 1.3% (inactive)
- activity, negative = inhibition [4, 9]: -7.38% (inactive)
- Potency [5]: > 46 µM (inactive)
- Potency [6]: > 46 µM (inactive)

Compound: O=c1cc(-c2ccccc2)[nH]c2nc(Cl)ccc12
- activity change, negative = inhibition [1, 9]: -2.89% (inactive)
- Potency [2]: 0.398 µM (active)
- activity change, negative = inhibition [3, 9]: -13% (inactive)
- activity, negative = inhibition [4, 9]: -25.2% (inactive)
- Potency [5]: > 46 µM (inactive)
- Potency [6]: > 46 µM (inactive)
- outcome [8]: inactive

Compound: C=CCn1c(=O)c2c(nc(-c3ccc(S(=O)(=O)O)cc3)n2C)n(C)c1=O
- activity change, negative = inhibition [1, 9]: 7.93% (inactive)
- Potency [2]: inactive
- activity change, negative = inhibition [3, 9]: -1.07% (inactive)
- activity, negative = inhibition [4, 9]: 20.8% (inactive)
- Potency [5]: > 46 µM (inactive)
- Potency [6]: > 46 µM (inactive)

Compound: COc1ccc(C(=O)NCc2cccnc2)cc1C(=O)NCc1cccnc1
- activity change, negative = inhibition ([1]; at 17.2 µM (top of the series)): 9.58% (inactive)
- activity change, negative = inhibition ([1]; at 38 µM (top of the series)): 4.86% (inactive)
- activity change, negative = inhibition ([3]; at 17.2 µM (top of the series)): -4.93% (inactive)
- activity change, negative = inhibition ([3]; at 38 µM (top of the series)): -7.04% (inactive)
- activity, negative = inhibition ([4]; at 17.2 µM (top of the series)): 2.24% (inactive)
- activity, negative = inhibition ([4]; at 38 µM (top of the series)): -27.6% (inactive)
- Potency [5]: > 46 µM (inactive) and > 20.6 µM (inactive)
- Potency [6]: > 46 µM (inactive) and > 20.6 µM (inactive)

Compound: O=C(c1ccc2c(c1)OCCO2)N1CCCCC1
- activity change, negative = inhibition [1, 9]: 1.86% (inactive)
- Potency [2]: 15.8 µM (active)
- activity change, negative = inhibition [3, 9]: 5.58% (inactive)
- activity, negative = inhibition [4, 9]: 25% (inactive)
- Potency [5]: > 46 µM (inactive)
- Potency [6]: > 46 µM (inactive)
- outcome [8]: inactive

Compound: CC(C)NC[C@H](O)COc1ccc(CC(N)=O)cc1
- activity change, negative = inhibition ([1]; at 17.2 µM (top of the series)): -3.59% (inactive) and 11.3% (inactive)
- activity change, negative = inhibition ([1]; at 38 µM (top of the series)): 0.299% (inactive) and 0.963% (inactive) and -3.89% (inactive)
- activity change, negative = inhibition ([3]; at 17.2 µM (top of the series)): -9.34% (inactive) and -0.713% (inactive)
- activity change, negative = inhibition ([3]; at 38 µM (top of the series)): -2.26% (inactive) and 6.34% (inactive) and 5.93% (inactive)
- activity, negative = inhibition ([4]; at 17.2 µM (top of the series)): 2.19% (inactive) and -5.69% (inactive)
- activity, negative = inhibition ([4]; at 38 µM (top of the series)): 0.94% (inactive) and 14.3% (inactive)
- outcome [8]: inactive

Compound: COc1ccccc1N1CCN(CCCCNC(=O)c2ccc3ccccc3c2)CC1
- activity change, negative = inhibition [1, 9]: 1.71% (inactive)
- Potency [2]: 20 µM (active) and inactive
- activity change, negative = inhibition [3, 9]: -13.3% (inactive)
- activity, negative = inhibition ([4]; at 17.2 µM (top of the series)): 5.11% (inactive)
- activity, negative = inhibition ([4]; at 38 µM (top of the series)): -1.2% (inactive)
- Potency [5]: > 46 µM (inactive) and > 20.6 µM (inactive)
- Potency [6]: > 46 µM (inactive) and > 20.6 µM (inactive)
- outcome [8]: inactive

Compound: NCCCCN
- activity change, negative = inhibition [1, 9]: 15.3% (inactive)
- Potency [2]: inactive
- activity change, negative = inhibition [3, 9]: -2.09% (inactive)
- activity, negative = inhibition [4, 9]: -10.8% (inactive)
- Potency [5]: > 46 µM (inactive)

Compound: COc1ccccc1N1CCN(CCCCN2C(=O)c3ccccc3C2=O)CC1
- activity change, negative = inhibition [1, 9]: -12.6% (inactive)
- Potency [2]: inactive
- activity change, negative = inhibition [3, 9]: -20.4% (inactive)
- activity, negative = inhibition [4, 9]: 19% (inactive)
- Potency [5]: > 46 µM (inactive)
- Potency [6]: > 46 µM (inactive)

Compound: O=c1onc2n1-c1cc(Br)ccc1OC2
- activity change, negative = inhibition [1, 9]: 1.26% (inactive)
- Potency [2]: 0.794 µM (active)
- activity change, negative = inhibition [3, 9]: 3.41% (inactive)
- activity, negative = inhibition [4, 9]: -16.1% (inactive)
- Potency [5]: > 46 µM (inactive)
- Potency [6]: > 46 µM (inactive)

Compound: CSC(=N)N
- activity change, negative = inhibition [1, 9]: -0.186% (inactive)
- Potency [2]: inactive
- activity change, negative = inhibition [3, 9]: 4.79% (inactive)
- activity, negative = inhibition [4, 9]: -2.27% (inactive)

Compound: CC(N)=O
- activity change, negative = inhibition [1, 9]: 9.17% (inactive)
- Potency [2]: inactive
- activity change, negative = inhibition [3, 9]: -6.62% (inactive)
- activity, negative = inhibition [4, 9]: 13.9% (inactive)
- Potency [5]: > 46 µM (inactive)
- Potency [6]: > 46 µM (inactive)

Compound: COc1ccc2c(c1)c(CC(=O)O)c(C)n2Cc1ccc(Cl)cc1
- activity change, negative = inhibition [1, 9]: -18.2% (inactive)
- Potency [2]: 31.6 µM (active)
- activity change, negative = inhibition [3, 9]: -4.65% (inactive)
- Potency [5]: > 46 µM (inactive)
- Potency [6]: > 46 µM (inactive)

Compound: N#Cc1cc2nc(O)c(O)nc2cc1[N+](=O)[O-]
- activity change, negative = inhibition [1, 9]: -1.83% (inactive)
- Potency [2]: inactive and 39.8 µM (active)
- activity change, negative = inhibition [3, 9]: 10.2% (inactive)
- activity, negative = inhibition [4, 9]: -26.5% (inactive)
- Potency [5]: > 46 µM (inactive)
- Potency [6]: > 46 µM (inactive)
- outcome [8]: inactive

Compound: COc1cc(CC(=O)O)ccc1O
- activity change, negative = inhibition [1, 9]: 8.32% (inactive)
- Potency [2]: inactive
- activity change, negative = inhibition [3, 9]: 6.22% (inactive)
- Potency [5]: > 46 µM (inactive)
- Potency [6]: > 46 µM (inactive)
- outcome [8]: inactive

Compound: CCSC(=N)N
- activity change, negative = inhibition [1, 9]: -24.3% (inactive)
- Potency [2]: inactive
- activity change, negative = inhibition [3, 9]: 1.19% (inactive)
- activity, negative = inhibition [4, 9]: 9.06% (inactive)
- Potency [5]: > 46 µM (inactive)
- Potency [6]: > 46 µM (inactive)
- outcome [8]: inactive

Compound: NC(=Nc1ccccc1)NC(=O)c1nc(Cl)c(N)nc1N
- activity change, negative = inhibition [1, 9]: -5.68% (inactive)
- Potency [2]: 12.6 µM (active)
- activity change, negative = inhibition [3, 9]: 21.6% (inactive)
- Potency [5]: > 46 µM (inactive)
- Potency [6]: > 46 µM (inactive)
